Outcome and cAMP activity change data for 40 compounds are collected here from PubChem BioAssay (Tox21).

Each structure is given as a SMILES string. Records with an inconclusive call do not appear. Values without a mark were called inactive. Active and inactive are the calls of the source. Calls follow the shape of the full dose curve.
% is scaled to controls: 0 for no effect and ±100 for the full control effect.

The nature of the assay: qHTS assay to identify small molecule agonists or antagonists of the thyroid stimulating hormone receptor (TSHR) signaling pathway - wild type cell line counter screen (AID 1259384). Conditions: HEK293 wild type, cAMP HTRF counter-screen, hits give high values; series mostly up to 92.4 µM. The text has this:
U.S. Tox21 Program National Center for Advancing Translational Sciences [NCATS] NIH Chemical Genomics Center [NCGC] U.S. Environmental Protection Agency [EPA] National Institutes of Environmental Health Sciences [NIEHS] National Toxicology Program [NTP] U.S. Food and Drug Administration [FDA] Tox21 Assay Overview: TSHR is the receptor for thyrotropin (thyroid stimulating hormone or TSH), a member of the glycoprotein hormone family. TSH is released by the anterior pituitary gland and is the main regulator of thyroid gland growth and development. Upon binding circulating thyrotropin, a G-protein signal cascade activates adenylyl cyclase and […] cAMP concentration is increased. cAMP is a key second messenger involved extensively in cellular signal transduction pathways associated with the majority of G-protein coupled receptors (GPCRs). The activation of these GPCRs by neurotransmitters, lipids, nucleotides, peptides and hormones results in the activation or the inhibition of plasma membrane-bound adenylate cyclase through heterotrimeric G-proteins. A cell-based TSHR-Hek293 assay can be used to identify TSHR agonists. To eliminate the false positive compounds identified from screening a cell-based TSHR-Hek293 cell line, cAMP assay in a wild type Hek293 cells was used as a counter screening.
Tox21 Assay Protocol Summary: Hek293 cells (wild type) were dispensed at 800 cells/4 uL/well in 1536-well white plates using a Multidrop dispenser. After the assay plates were incubated at a 37 C/5% CO2 incubator for 18 hrs, 23 nL of compounds dissolved in DMSO, positive controls or DMSO only was transferred to the assay plate by a pin tool, followed by 1 ul medium containing Ro20-1724. After 30 min of incubation at room temperature, 2.5 ul/well of cAMP-d2 and 2.5 ul/well of anti-cAMP-cryptate were added respectively into the assay plates using a Flying Reagent Dispenser. The plates were incubated at room temperature for 1 hr. The fluorescence intensity in the plates was measured using an Envision plate reader. Each test compound was measured at 15 concentrations and in triplicates.
Background: Quantitative high-throughput screening tests each substance at several concentrations.
Regarding `O=C1NC(=O)C2CC=CCC12` (stereo not given), the compound was classed as inactive. On the same count and under the same terms, next, `CC(C#N)(CCC(=O)O)N=NC(C)(C#N)CCC(=O)O` (stereo not given): “inactive”. On the same count and under the same terms, in the case of `CCCCCCCCCCCCCCCCCCO` it was “inactive”; in that of `COC(=O)Nc1ccc(Cl)c(Cl)c1`, “inactive”; in that of `CNCCO`, “inactive”.

Regarding `C=C(C)C(=O)OCC(O)CO` (stereo not given), the call was inactive. Still for that read-out and setting: next, `COc1cccc(OC)c1C(=O)N[C@@H]1C(=O)N2[C@@H]1SC(C)(C)[C@@H]2C(=O)O`: “inactive”; `CCN[C@H]1C[C@H](C)S(=O)(=O)c2sc(S(N)(=O)=O)cc21`: “inactive”. The same measure, in the same setting: in the case of `O=C(O)c1cc(C(=O)O)cc(C(=O)O)c1` it was “inactive”.

As to `O=CN(CCO)CCO`, the outcome was inactive.

`CC(C)(C)C(=O)c1ccccc1`: the compound was classed as inactive. Same read-out and setting: in the case of `CC(C)C(=O)OC(=O)C(C)C` it was “inactive”; in that of `COc1cc(C(=O)NCc2ccc(OCCN(C)C)cc2)cc(OC)c1OC`, “inactive”; in that of `NO`, “inactive”. With `CC(C)CC(C)(N)C#N` (stereo not given), the result was inactive.

With `Cc1onc(-c2c(Cl)cccc2Cl)c1C(=O)Cl`, the call was inactive.

Consider `C[C@@H]1C[C@H]2[C@@H]3C[C@H](F)C4=CC(=O)C(Cl)=C[C@]4(C)[C@@]3(F)[C@@H](O)C[C@]2(C)[C@@]1(O)C(=O)CO`, for which the compound was classed as inactive. On to `CN(C)C(=O)Oc1ccc[n+](C)c1`, for which the call was inactive. The same measure, in the same setting: next, `[K+]`: “inactive”. `CC(C)C[C@@H](N)C(=O)O`: the cAMP activity change was 1.68% [at 18.9 µM]. Regarding `CN1C(C)(C)CC(O)CC1(C)C`, the outcome was inactive. On the same count and under the same terms, next, `CN(C)CCCCCCN(C)C`: “inactive”. For the compound `CN1CCN(c2cc3c(nn2)Oc2ccccc2N3C)CC1`, the cAMP activity change is -3.2% [at 18.9 µM]. On to `C=CC(=O)OCCCl`, for which the call was inactive. The same measure, in the same setting: in the case of `C[C@@H]1CCC[C@H](C)N1` it was “inactive”. Regarding `Cc1cc(C)c(N=Nc2c(O)c(S(=O)(=O)O)cc3cc(S(=O)(=O)O)ccc23)cc1C`, the cAMP activity change is 2.77% [at 8.39 µM]. `[O-][n+]1cccc(CO)c1`: the outcome was inactive.

Turning to `CCCCN(CCC(=O)OCC)C(C)=O`, the call was inactive. Same read-out and setting: next, `COCCOCC(OC)OC`: “inactive”; `O=C1c2ccccc2C(=O)c2cc(O)ccc21`: “inactive”; `O=C(O)CC(C(=O)O)S(=O)(=O)O` (stereo not given): “inactive”. In the case of `CCOc1c(N2CCOCC2)cnn(C)c1=O`, the compound was classed as inactive. The same measure, in the same setting: in the case of `O=Cc1cccc(Br)c1` it was “inactive”. On to `NCCCC(N)(C(=O)O)C(F)F` (stereo not given), for which the call was inactive. On the same count and under the same terms, in the case of `CCCO[Si](OCCC)(OCCC)OCCC` it was “inactive”; in that of `CCOC(=O)OC(C)OC1=C(C(=O)Nc2ccccn2)N(C)S(=O)(=O)c2ccccc21` (stereo not given), “inactive”; in that of `CC[N+](CC)(CC(=O)Nc1c(C)cccc1C)Cc1ccccc1` (tested in a mixture with another compound), “inactive”. On the same count and under the same terms, next, `CC(=O)N[C@H]1[C@H]([C@H](O)[C@H](O)CO)OC(C(=O)O)=C[C@@H]1N=C(N)N`: “inactive”; `C=CCCC(=O)O`: “inactive”; `C=CC(C)(CCC=C(C)C)OC(=O)CC` (stereo not given): “inactive”.
